A selection: hits, their analogues and other compounds. The true share with any hit is near 2.7%.
MITF TRPM1 inh = reduces MITF-dependent TRPM1 promoter luciferase signal; SK-MEL-5 TRPM1 promoter luciferase, 24 h; inhibition, % at 12.5 µM; actives 0.83% (n = 330,000);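 active = mean inhibition across replicates of 60% or more, whatever share of single replicates reaches that level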
Shn3 inh set2 = Schnurri-3 reporter inhibition in Clone20 osteoblasts | inhibition, % at 12.5 µM | actives 0.52% (n = 360,000) | AID 588674 | Clone20 osteoblast Shn3 3'UTR firefly luciferase, 24 h;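 active = mean inhibition of at least 75% with every replicate also reaching 75%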
HIF-2a inh = inhibitors of HIF-2a. 786-0 RCC cells HIF-2a reporter, luciferase luminescence, overnight. inhibition, % at 18.8 µM. actives 0.72% (n = 360,000);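 active = inhibition of the luminescence signal of 40% or more relative to plate controls, in a single-dose primary screen at 18.75 µM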
CF NFkB inh = cystic fibrosis NF-kB activation inhibition | KKLEB NF-kB-GFP reporter, PAF-induced, GFP fluorescence overnight | inhibition, % at 5 µM | actives 0.86% (n = 360,000) | AID 588850;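 active = at least 50% inhibition at 5 µM, scaled per plate between neutral and stimulator controls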;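 note: PAF is a Pseudomonas aeruginosa culture filtrate used as stimulus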
KKLEB cytotox = reduces viability of KKLEB cystic fibrosis airway cells. KKLEB CF airway cells viability, ATPlite luminescence, overnight; stronger effect = lower value; cells stimulated with P. aeruginosa culture filtrate. activity change (cytotoxicity), % at 5 µM. actives 0.36% (n = 360,000). AID 602141;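 active = corrected activity change at or below -50% at 5 µM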
Peg3 prom inh = reduces Peg3 promoter-driven luciferase expression in HeLa | actives 1.7% (n = 360,000) | inhibition, % at 20 µM | HeLa PEG-Prom luciferase reporter, luminescence, overnight;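 active = inhibition of at least 50% at 20 µM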
Numbers stand for hits; n = inactive; x = no result shown.

SMILES | MITF TRPM1 inh | Shn3 inh set2 | HIF-2a inh | CF NFkB inh | KKLEB cytotox | Peg3 prom inh
COc1ccc(S(=O)(=O)N2CCCCC2)cc1NC(=O)CN(Cc1ccco1)Cc1ccco1 | n | n | n | n | n | 54
O=C(NNc1ccccc1)C(=O)NNS(=O)(=O)c1ccc(CCCl)cc1 | n | 85.8 | n | n | n | n
CCOC(=O)c1c(CSC(=N)N)n(-c2ccc(Br)cc2)c2cc(Br)c(OC(C)=O)cc12 | n | n | n | n | n | n
Cc1ccc2c(c1)c1c3n2CCN(CC(N)=O)C3CCC1 (stereo unspecified) | n | n | n | n | n | n
CCN1C(=O)CC2CCCC1C2 (stereo unspecified) | n | 95 | n | n | n | n
O=C1NC2CCCCC2C(=O)N1OS(=O)(=O)c1ccccc1 (stereo unspecified) | n | n | n | n | n | 51
Cc1c(C(=O)NCC2CCCO2)oc2ccc(S(=O)(=O)N3CCCCC3)cc12 (stereo unspecified) | n | n | n | n | n | n
C=C1CCC[C@]2(C)C[C@H]3OC(=O)C(CNC(C)CCCC(C)C)[C@H]3CC12 (stereo partly specified) | n | n | n | n | n | 104
Cc1cc2oc3cc(NCCC4CCCN4C)ccc3c(=O)c2cc1C (stereo unspecified) | n | n | n | n | n | 83
COc1ccc(CNCCc2ccc(Cl)cc2)cc1OCc1ccccc1 | n | n | n | n | n | 78
CNc1ccc(C(=O)c2ccccc2C(=O)O)cc1[N+](=O)[O-] | n | n | n | n | n | n
Nc1ccc2c(c1)C(=O)c1ccccc1C2=O | n | n | n | n | n | n
Cc1ccc(-c2cc(C(=O)N3N=C(C(F)F)CC3(O)C(F)F)c3ccccc3n2)cc1C (stereo unspecified) | n | n | n | 52 | -50 | n
CC(=O)c1ccc(Nc2nc(-c3sc(C)nc3C)cs2)cc1 | x | n | n | n | n | 54.8
Cc1ccc2c(c1)c1c(n2CC(O)CNC2CCCC2)CCCC1 (stereo unspecified) | n | n | n | n | n | 61
C=CCC[C@H](Cc1ccc(F)cc1)C(=O)OC[C@H](Cc1c[nH]c2ccccc12)NC(=O)[C@@H](CC=C)CC(=O)N[C@@H](CO)Cc1ccccc1 | 75 | n | n | n | n | n
Cn1c(=O)c2cc(NC(=O)CCc3ccccc3)ccc2n1-c1ccccc1F | x | n | n | n | n | n
COc1ccccc1-c1nnc(SC(C(=O)c2c[nH]c3ccccc23)c2ccccc2)n1C (stereo unspecified) | n | n | n | n | n | 54
COc1ccc(NC(=O)C2(C)CCN2C(=O)CC2CCCC2)cc1OC (stereo unspecified) | x | n | n | n | n | n
N#Cc1ccc(S(=O)(=O)N2CCCCC2c2cc(C(=O)Nc3cccc4c3CCCC4)no2)cc1 (stereo unspecified) | x | n | n | n | n | n
NC(=O)c1ccc(-c2noc(-c3cccc(Cl)c3)n2)cc1 | n | n | n | n | n | n
CCc1ccc(/C=C2\SC(=S)N(CCCC(=O)NCCCN3CCOCC3)C2=O)cc1 | x | n | 83 | n | n | 84
COc1ccc(C(CCNCc2ccc(OC(C)C)cc2)c2ccccc2OC)cc1 (stereo unspecified) | 87 | 89 | n | n | n | 102
O=C1CN(C(=O)COc2ccc(Cl)c(Cl)c2)c2ccccc2N1 | n | n | n | n | n | n
CC1(C)Oc2ccc3ccc(=O)oc3c2C[C@H]1O[C@@H]1O[C@H](CO)[C@@H](O)[C@H](O)[C@H]1O | n | n | n | n | n | n
SMILES | MITF TRPM1 inh | Shn3 inh set2 | HIF-2a inh | CF NFkB inh | KKLEB cytotox | Peg3 prom inh
Cc1cc(C)n2c(NC3CCCCC3)c(-c3cccnc3)nc2n1 | x | x | n | x | x | x
CC(NCc1ccc(OCc2ccc(Cl)cc2)cc1)C(O)c1ccccc1 (stereo unspecified) | n | 97.0 | n | n | n | 104.1
COc1cccc(N(C(=O)c2ccco2)c2nc(-c3sc(NC(=O)c4ccco4)nc3C)cs2)c1 | 73 | n | n | n | n | n
CC(C)C[C@H]1CNC(=O)C(=O)N1C[C@@H]1CCCN1C[C@H](Cc1ccc(O)cc1)N1C[C@H](Cc2ccccc2)N(CC2CCCCC2)C(=O)C1=O | x | x | n | x | x | x
CC1=NN(c2ccccc2)C(=O)/C1=C\c1cn(-c2ccccc2)nc1C | n | n | n | n | n | n
CN(C)S(=O)(=O)c1cccc(NC(=S)Nc2cccc3cnccc23)c1 | n | n | n | 73.1 | n | n
Cc1ccc2c(c1)c1c(n2CC(O)Cn2ccnc2C)C(=O)CCC1 (stereo unspecified) | n | n | n | n | n | n
C(=C\c1ccccc1)/CN1CCN(C(c2nnnn2Cc2ccccc2)C2CC2)CC1 (stereo unspecified) | x | n | n | n | n | n
O=C(CCC(=O)Nc1ccc(Cl)cc1Cl)N/N=C/c1ccc([N+](=O)[O-])o1 | x | n | n | n | n | 57
O=C1C(O)=C(O)C(=O)c2ccccc21 | n | n | n | n | n | n
CCN1CCN(c2cc(C)c3cc(NC(=S)NCCN(C)C)ccc3n2)CC1 | n | n | n | n | n | n
CC(=O)Nc1ccc2c(c1)C(N1CC3CCC(CC3)C1)c1ccccc1-2 (stereo unspecified) | n | n | n | n | n | n
CC(=O)CSc1ccc(-c2nc3ccccc3[nH]2)cn1 | n | n | n | n | n | n
C[C@@H]1CN([C@@H](C)CO)C(=O)CCCn2nncc2CO[C@H]1CN(C)C(=O)c1ccncc1 | x | n | n | n | n | n
Oc1cccc(C(O)CNCc2ccc(OCc3ccc(Cl)cc3Cl)cc2)c1 (stereo unspecified) | n | n | n | n | n | 93
COc1cc(/C=C(\C#N)c2nc3ccccc3[nH]2)cc(Br)c1OCc1ccccc1 | n | n | n | n | n | 53
CC(=O)N1CCc2cc(NC(=O)C3(C)CCN3CCc3ccccc3)ccc21 (stereo unspecified) | x | n | n | n | n | n
CCCC(=O)NC1=C(Cl)C(=O)c2ccccc2C1=O | 101 | 90 | 95 | n | n | 98
CCOC(=O)CSCC(NC(=O)OC(C)(C)C)C(=O)OCC (stereo unspecified) | n | n | 41.3 | n | n | n
COc1ccc(-c2cc(-c3ccc(C)cc3)nc(SCc3nnc(-c4ccccc4)o3)c2C#N)cc1OC | n | n | n | n | -70 | n
C=CC1CN2CCC1CC2C(O)c1ccnc2ccc(OC)cc12 (stereo unspecified) | n | n | n | n | n | n
O=S1(=O)N[C@@H](Cc2ccccc2)COc2cc(N3CCC[C@H]3CO)ccc21 | x | x | n | x | x | x
Cc1ccc(CNC(=O)CN(C(=O)C2(C)CC(=O)N=C3C=CC=CN32)c2ccc(F)cc2)cc1 (stereo unspecified) | n | n | n | n | n | n
CCCCOCCCNC(=O)C[C@@H]1C[C@@]2(C(=O)OC)CCCCC=C2N(Cc2ccco2)C1=O | x | x | n | x | x | x
O=C1CCN(Cc2ccco2)C(=S)N1 | n | n | n | n | n | n
O=C(Cc1ccc(Cl)cc1)Nc1ccc(N2CCN(C(=O)c3ccco3)CC2)cc1 | n | 90.0 | n | n | n | n
